Some test systems named below: HCT-15 colon; HT29 colon; SNB-75 CNS; SNB-19 CNS; U251 CNS; PC-3 prostate; SK-MEL-5 melanoma; UACC-62 melanoma; LOX IMVI melanoma; SK-MEL-28 melanoma; SK-MEL-2 melanoma; EKVX NSCLC; SN12C renal; UO-31 renal; TK-10 renal; ACHN renal; CAKI-1 renal; A498 renal; CCRF-CEM leukemia; MOLT-4 leukemia.
Holding throughout (assay): NCI-60 one-dose screen, 48 h (100 = growth as untreated, 0 = no growth, -100 = all killed)
Holding throughout (conditions): 10 µM unless noted

The results in this text go back to PubChem BioAssay (NCI).

This is part of a sample that, as a whole, favours compounds with a hit. Of some 83,000 tested, about 20% had one in any assay.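 Negative percent growth values reflect cell death: -40 means 40% of the cells present at the start died, and -100 means all died.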 A number with no mark means an inactive call. Active and inactive are the calls of the source. Rule for the calls: active = growth percent below 10; inactive = the rest.

With `CC(=O)Nc1ccc(S(=O)(=O)NC2CCCCC2)cc1`, the growth in the assay with HCT-15 colon is 95.9%; in the assay with HT29 colon it was 95.4%; in the assay with SNB-75 CNS, 86.3%; in the assay with SNB-19 CNS it was 96.2%; with U251 CNS it was 91%; with PC-3 prostate it was 94.6%. Also, the growth in the assay on SK-MEL-5 melanoma is 98.2%; in the assay on UACC-62 melanoma it was 91.4%; in the assay with LOX IMVI melanoma, 95.8%; in the assay with SK-MEL-28 melanoma, 98.3%; in the assay with SK-MEL-2 melanoma, 108%; in the assay with EKVX NSCLC, 95.2%. In addition, the growth in the assay on SN12C renal was 91%; in the assay with UO-31 renal it was 85.2%; in the assay with TK-10 renal, 90.2%; with ACHN renal, 91.7%; with CAKI-1 renal it was 98.5%; in the assay on A498 renal, 64.3%. In addition, the growth in the assay on CCRF-CEM leukemia was 96.3%.

`c1ccc(N2N=C(c3cccc(Nc4ccncc4)c3)CC2c2ccc3c(c2)OCO3)cc1` (centres undefined): the growth in the assay on HCT-15 colon is -26% (active); with HT29 colon, 6.66% (active); with SNB-75 CNS, 5.74% (active); with SNB-19 CNS it was 42.4%; in the assay with U251 CNS it was 4.31% (active); in the assay with PC-3 prostate, 14.3%. Further, the growth was -14.3% (active) in the assay on SK-MEL-5 melanoma; 62.1% in the assay with UACC-62 melanoma; -22.1% (active) in the assay on LOX IMVI melanoma; -52.7% (active) with SK-MEL-28 melanoma; 39% in the assay with SK-MEL-2 melanoma; 45.8% with EKVX NSCLC. The growth with SN12C renal was 40.8%; with UO-31 renal, 30.6%; in the assay on TK-10 renal, 63.1%; with ACHN renal it was 28.7%; with CAKI-1 renal, 25.7%; in the assay on A498 renal, 46.1%. In addition, in the assay with CCRF-CEM leukemia, the growth was 1.64% (active).

Consider `CCN(CC)CCSCCCNc1c(C)cnc2cc(Cl)ccc12`, for which the growth in the assay on HCT-15 colon was 76.7%; with HT29 colon, 54.9%; in the assay with SNB-75 CNS, 85.4%; with SNB-19 CNS it was 104%; in the assay on U251 CNS, 84%; in the assay with PC-3 prostate, 85.1%. Besides, the growth in the assay on SK-MEL-5 melanoma is 75.3%; in the assay on UACC-62 melanoma, 93.9%; in the assay with LOX IMVI melanoma, 79.5%; in the assay on SK-MEL-28 melanoma it was 87%; in the assay on SK-MEL-2 melanoma, 143%; in the assay with EKVX NSCLC, 87.4%. Also, the growth in the assay on SN12C renal was 82.7%; in the assay with UO-31 renal, 54.9%; in the assay with TK-10 renal it was 118%; in the assay on ACHN renal, 94.6%; with CAKI-1 renal, 90.5%; with A498 renal, 71.4%. Also, the growth in the assay on CCRF-CEM leukemia was 80.6%; in the assay on MOLT-4 leukemia, 70.4%.

As to `COc1cc(COC(=O)CCCCC[P+](c2ccccc2)(c2ccccc2)c2ccccc2)c(OC)c2c1OCO2`, the growth is 99.3% with HCT-15 colon; 32.3% in the assay on HT29 colon; 59.9% with SNB-75 CNS; 55.5% in the assay on SNB-19 CNS; 56.8% with U251 CNS; 44.9% in the assay on PC-3 prostate. The growth in the assay with SK-MEL-5 melanoma is 3.32% (active); in the assay on UACC-62 melanoma, 46.9%; in the assay on LOX IMVI melanoma it was 35.6%; with SK-MEL-28 melanoma it was 51.4%; in the assay with SK-MEL-2 melanoma, 68.4%; in the assay with EKVX NSCLC, 73%. The growth is 51% with SN12C renal; 91.4% in the assay on UO-31 renal; 75.6% with TK-10 renal; 98.5% in the assay with ACHN renal; 72.7% in the assay on CAKI-1 renal; 52.5% in the assay with A498 renal.

With `COc1cccc(CCC(=O)c2cc3c(N)c(C(=O)Nc4ccccc4)sc3nc2C)c1`, the growth in the assay with HCT-15 colon is 17.5%; in the assay with HT29 colon, 16.7%; in the assay with SNB-75 CNS it was 9.14% (active); in the assay with SNB-19 CNS, 38.5%; in the assay on U251 CNS it was 26.2%; in the assay on PC-3 prostate it was 49.8%. The growth in the assay on SK-MEL-5 melanoma is 8.92% (active); with UACC-62 melanoma, 28.3%; with LOX IMVI melanoma, 26.4%; in the assay on SK-MEL-28 melanoma, 42%; in the assay on SK-MEL-2 melanoma, 42.3%; in the assay on EKVX NSCLC, 45.4%. The growth is 35% in the assay on SN12C renal; 34.8% in the assay on UO-31 renal; 70.9% with TK-10 renal; 56.3% in the assay with ACHN renal; 28.4% in the assay with CAKI-1 renal; 9.88% (active) in the assay with A498 renal. Besides, the growth in the assay with CCRF-CEM leukemia is 29.7%; in the assay with MOLT-4 leukemia, 22.2%.

Turning to `COc1ccc(C(O)c2cc3c(N)c(C(=O)Nc4cccc(Br)c4C)sc3nc2C)cc1` (centres undefined), the growth is 18.6% in the assay on HCT-15 colon; -16% (active) in the assay on HT29 colon; -1.38% (active) with SNB-75 CNS; 44% in the assay on SNB-19 CNS; 20.9% in the assay on U251 CNS; 26.9% with PC-3 prostate. Moreover, the growth was -7.36% (active) in the assay with SK-MEL-5 melanoma; 27.2% in the assay on UACC-62 melanoma; 32.7% in the assay on LOX IMVI melanoma; 64.7% with SK-MEL-28 melanoma; 9.35% (active) in the assay with SK-MEL-2 melanoma; 37.7% in the assay with EKVX NSCLC. Moreover, the growth in the assay on SN12C renal was 17.9%; with UO-31 renal, 33.5%; in the assay with TK-10 renal, 27%; with ACHN renal, 29.1%; with CAKI-1 renal it was 41.1%; in the assay on A498 renal, -16.1% (active). In the assay on CCRF-CEM leukemia, the growth was 16.4%.

As for `O=C(Nc1ccccc1)Oc1ccccc1-c1ccccc1`, the growth with HCT-15 colon is 102%; with HT29 colon it was 96.5%; in the assay with SNB-75 CNS it was 75.5%; in the assay on SNB-19 CNS, 99.5%; in the assay on U251 CNS, 95.2%; in the assay with PC-3 prostate, 80.4%. Further, the growth is 97.9% in the assay with SK-MEL-5 melanoma; 93.2% in the assay with UACC-62 melanoma; 95.2% with LOX IMVI melanoma; 107% in the assay on SK-MEL-28 melanoma; 93.2% with SK-MEL-2 melanoma; 96.5% in the assay with EKVX NSCLC. The growth in the assay with SN12C renal is 98.5%; in the assay with UO-31 renal, 57.7%; in the assay on TK-10 renal, 94.1%; with ACHN renal, 99.9%; with CAKI-1 renal it was 88.2%; in the assay with A498 renal it was 75.3%. The growth with CCRF-CEM leukemia is 95.8%.

Consider `CCCCCCCCCCCCCCCCCCOc1ccccc1N`, for which the growth with HCT-15 colon is 85.6%; with HT29 colon, 92.5%; in the assay with SNB-75 CNS, 82.8%; in the assay on SNB-19 CNS, 87.1%; with U251 CNS, 50.3%; with PC-3 prostate, 21.3%. For the same compound, the growth was 98.2% in the assay on SK-MEL-5 melanoma; 88.5% with UACC-62 melanoma; 38.6% in the assay with LOX IMVI melanoma; 96.9% in the assay on SK-MEL-28 melanoma; 86.3% in the assay on SK-MEL-2 melanoma; 85.3% with EKVX NSCLC. In addition, the growth in the assay on SN12C renal is 27.8%; in the assay on UO-31 renal, -37% (active); in the assay on TK-10 renal, 103%; with ACHN renal, 97.8%; with CAKI-1 renal, 67.8%; in the assay on A498 renal, 61.8%. Also, the figures for the growth in the assay on CCRF-CEM leukemia and with MOLT-4 leukemia were 11% and 22.9%, respectively.
